Source: PubChem BioAssay
TRPM1 prom inh: MITF TRPM1 promoter inhibition in SK-MEL-5 cells. SK-MEL-5 TRPM1 promoter luciferase, 24 h. inhibition, % at 12.5 µM. hit rate 0.83% among 330,000;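 active = mean inhibition across replicates of 60% or more, whatever share of single replicates reaches that level; inconclusive = some that reach 60%, reason not given; inactive = mean inhibition across replicates below 60%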
TWEAK Fn14 block: blocks TWEAK-Fn14 interaction in a reporter cell assay; TWEAK-stimulated Fn14 reporter cells, luciferase luminescence, 8 h; inhibition, % at 10 µM; hit rate 2% among 360,000; AID 1159606; in the data active = inhibition above about 50%
EBV LMP1 NFkB: Epstein-Barr LMP1 NF-kappaB reporter inhibition; inhibition, % at 12.5 µM; LMP1-induced NF-kappaB luciferase reporter cells, luminescence; hit rate 0.69% among 350,000; in the data active = inhibition above about 41%; inconclusive = no clear call, values can overlap the other calls;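 also: 0% = neutral control wells and 100% = reference inhibitor control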
TROY NFkB inh: blocks TROY-dependent signaling in reporter cells. inhibition, % at 10 µM. AID 1347056. Q293 LMP1-TROYcd NF-kB luciferase reporter, 4 h. hit rate 0.98% among 360,000;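 active = compounds whose plate-normalised and pattern-corrected inhibition of the luciferase reporter signal at the single screening dose is 50% or more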
Shn3 3UTR inh: inhibitors of Schnurri-3 3'UTR reporter in osteoblasts; hit rate 0.52% among 360,000; Clone20 osteoblast Shn3 3'UTR firefly luciferase, 24 h; inhibition, % at 12.5 µM; AID 588674;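 active = mean inhibition of at least 75% with every replicate also reaching 75%; inconclusive = mean inhibition at least 75% but some replicate below; inactive = mean inhibition below 75%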;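 also: 0% = median of neutral control wells and 100% = pilot-screen positive control compound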
Peg3 promoter: inhibitors of Peg3 promoter; AID 588405; inhibition, % at 20 µM; HeLa PEG-Prom luciferase reporter, luminescence, overnight; hit rate 1.7% among 360,000;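 active = inhibition of at least 50% at 20 µM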
Starred values were filed as active, the others as inactive. Shown are actives, neighbours in structure and some others; about 4.1% of the full set was active somewhere.

CC1CCCN(CCCNC(=O)c2cc3c(s2)-c2ccccc2OC3)C1 (centres undefined) was read as TRPM1 prom inh 29.6, TWEAK Fn14 block -31.0, EBV LMP1 NFkB -9.0, TROY NFkB inh -28.4, Shn3 3UTR inh -10.2 and Peg3 promoter 75.3*.
`Oc1ccc2ccccc2c1C=NNc1ccccn1` gave TRPM1 prom inh -8.2, TWEAK Fn14 block 15.7, EBV LMP1 NFkB 57.6*, TROY NFkB inh -44.1, Shn3 3UTR inh 71.9 and Peg3 promoter -79.4.
For CCCc1c(-c2ccc(F)cc2)ncn1Cc1ccccc1OC the results were TWEAK Fn14 block -10.4 and TROY NFkB inh 20.1.
COC(=O)c1ccccc1NC(=S)NC(=O)c1cccc2ccccc12 was read as TRPM1 prom inh -4.5, TWEAK Fn14 block 59.8*, EBV LMP1 NFkB 6.1, TROY NFkB inh 26.7, Shn3 3UTR inh 22.2 and Peg3 promoter -1.2.
CCc1ccc(C(=O)CN(C#N)c2nc(C)cc(C)n2)cc1 was read as TRPM1 prom inh -5.0, TWEAK Fn14 block 62.3*, EBV LMP1 NFkB -14.3, TROY NFkB inh 6.7, Shn3 3UTR inh 5.9 and Peg3 promoter 17.9.
CCN(CC)CCCNC(=O)Cn1cnc2sc(C)c(S(=O)(=O)N3CCC(C)CC3)c2c1=O was read as TRPM1 prom inh 1.3, TWEAK Fn14 block 3.6, EBV LMP1 NFkB -8.0, TROY NFkB inh 14.1, Shn3 3UTR inh -12.6 and Peg3 promoter -2.2.
`COc1ccc(Br)cc1/C=N/NC(=O)c1ccc(COc2ccc3c(c2)CCC3)o1` gave TRPM1 prom inh -12.3, TWEAK Fn14 block -23.3, EBV LMP1 NFkB -6.8, TROY NFkB inh -46.9, Shn3 3UTR inh -16.8 and Peg3 promoter -5.0.
`O=C(OCc1cncs1)c1ccccc1` gave TRPM1 prom inh 2.5, TWEAK Fn14 block -0.8, EBV LMP1 NFkB -6.3, TROY NFkB inh -2.0, Shn3 3UTR inh 2.5 and Peg3 promoter -13.9.
COc1ccc(C(Nc2ccccn2)c2oc(CO)cc(=O)c2O)cc1 (centres undefined) was read as TRPM1 prom inh -13.1, TWEAK Fn14 block 9.2, EBV LMP1 NFkB 68.2*, TROY NFkB inh 1.5, Shn3 3UTR inh -29.1 and Peg3 promoter -3.5.
Screening CCSc1nc(-c2ccc(OC)cc2)cc(-c2ccccc2)c1C#N returned TRPM1 prom inh 10.2, TWEAK Fn14 block -12.1, EBV LMP1 NFkB 4.1, TROY NFkB inh -53.8, Shn3 3UTR inh 51.0 and Peg3 promoter 21.8.
`O=C1/C(=C/c2ccc(O)cc2)CCc2ccc([N+](=O)[O-])cc21` gave TRPM1 prom inh -28.6, TWEAK Fn14 block -50.1, EBV LMP1 NFkB -6.6, TROY NFkB inh -12.7, Shn3 3UTR inh -25.9 and Peg3 promoter -9.7.
`CCN1C(=O)/C(=C/N(C)C)c2ccccc21` gave TRPM1 prom inh 14.2, TWEAK Fn14 block -16.2, EBV LMP1 NFkB 2.8, TROY NFkB inh -13.4, Shn3 3UTR inh -30.2 and Peg3 promoter 57.4*.
CCn1c2ccccc2c2cc(/C=N/NC(=O)c3cc(O)cc(O)c3)ccc21 was read as TRPM1 prom inh 1.0, TWEAK Fn14 block -27.7, EBV LMP1 NFkB 66.4*, TROY NFkB inh 12.9, Shn3 3UTR inh -5.2 and Peg3 promoter 3.5.
CC(C)(CNS(C)(=O)=O)SCc1ccc(Cl)cc1 was read as TRPM1 prom inh 3.2, TWEAK Fn14 block -13.7, EBV LMP1 NFkB -11.2, TROY NFkB inh 11.2, Shn3 3UTR inh 0.4 and Peg3 promoter -1.9.
Screening CCOc1ccc(NC(=O)c2ccncc2)cc1 returned TRPM1 prom inh -5.8, TWEAK Fn14 block 9.0, EBV LMP1 NFkB -9.2, TROY NFkB inh -0.5, Shn3 3UTR inh -14.6 and Peg3 promoter -50.0.
For Cc1cccc2sc(NC(=O)c3ccc(OCC4CCCO4)cc3)nc12 (centres undefined) the results were TRPM1 prom inh -10.4, TWEAK Fn14 block 85.0*, EBV LMP1 NFkB 4.5, TROY NFkB inh 33.0, Shn3 3UTR inh -15.2 and Peg3 promoter -212.3.
Cc1ccc(S(=O)(=O)/N=C2/C=C(Sc3ncn[nH]3)C(=O)c3ccccc32)cc1 was read as TRPM1 prom inh 91.3*, TWEAK Fn14 block 94.7*, EBV LMP1 NFkB 64.0*, TROY NFkB inh 38.1, Shn3 3UTR inh 98.5* and Peg3 promoter 105.7*.
O=c1c2c(nc3n1CCCCC3)sc1c(O)c(Br)ccc12 was read as TRPM1 prom inh -38.5, TWEAK Fn14 block 67.7*, EBV LMP1 NFkB 18.6, TROY NFkB inh 35.5, Shn3 3UTR inh -26.6 and Peg3 promoter -64.0.
CCOc1ccc(N=NC2C(=O)N(C(N)=S)N=C2C)cc1 (centres undefined) was read as TRPM1 prom inh -36.4, TWEAK Fn14 block -18.1, EBV LMP1 NFkB -5.2, TROY NFkB inh -85.2, Shn3 3UTR inh -2.6 and Peg3 promoter -247.5.
O=C(/C=C/c1cccc(F)c1)OCC(=O)N1CCc2ccccc21 was read as TRPM1 prom inh 6.9, TWEAK Fn14 block -5.7, EBV LMP1 NFkB -6.4, TROY NFkB inh 10.0, Shn3 3UTR inh -14.7 and Peg3 promoter 15.8.
Screening COc1ccc(-n2cc(-c3ccccc3)c3c(N4CC(C)OC(C)C4)ncnc32)cc1 (centres undefined) returned TRPM1 prom inh 0.6, TWEAK Fn14 block 39.8, EBV LMP1 NFkB 9.3, TROY NFkB inh 32.1, Shn3 3UTR inh 20.6 and Peg3 promoter 63.8*.
Screening CCCCCCc1cc2cc(-c3nnc(-c4ccccc4O)o3)c(=O)oc2cc1O returned TRPM1 prom inh 45.9, TWEAK Fn14 block 54.6*, EBV LMP1 NFkB -8.0, TROY NFkB inh 43.2, Shn3 3UTR inh 8.8 and Peg3 promoter 36.0.
For COc1cc(-c2cnc3c(NC=O)cc(-c4ccccc4Cl)cn23)cc(OC)c1OC the results were TWEAK Fn14 block 58.8*, TROY NFkB inh 43.6, Shn3 3UTR inh 7.3 and Peg3 promoter -0.6.
For O=C(NCc1nc2ccccc2[nH]1)C1=C[C@@H](c2ccc(Br)cc2)C[C@@H](OCc2ccc(CO)cc2)O1 the results were TRPM1 prom inh 7.2, TWEAK Fn14 block 22.0, EBV LMP1 NFkB 3.3, TROY NFkB inh 10.6, Shn3 3UTR inh 2.6 and Peg3 promoter 23.3.
`CNS(=O)(=O)c1cccc(C(=O)OCC(=O)c2ccc3c(c2)OCCO3)c1` gave TRPM1 prom inh 5.1, TWEAK Fn14 block 10.7, EBV LMP1 NFkB 43.2*, TROY NFkB inh -23.9, Shn3 3UTR inh -4.9 and Peg3 promoter -9.8.
Screening CCOc1ccc(C(=O)Nc2cc(-c3nc4ccccc4[nH]3)ccc2Cl)cc1[N+](=O)[O-] returned TRPM1 prom inh -8.8, TWEAK Fn14 block 36.1, EBV LMP1 NFkB -7.4, TROY NFkB inh 12.6, Shn3 3UTR inh -11.1 and Peg3 promoter 62.1*.
`CC1NC(=S)N(Cc2ccccc2)C1=O` (centres undefined) gave TRPM1 prom inh 4.7, TWEAK Fn14 block 6.6, EBV LMP1 NFkB 1.9, TROY NFkB inh 14.5, Shn3 3UTR inh 7.7 and Peg3 promoter 7.2.
